Among the data in ChEMBL document CHEMBL3988442, “University of Dundee, Small-Polar-MMV Screening Library” (2021) are Percent Effect values, retold here.

For some of these results: Entries with a potency or affinity are not part of this list.

Design in all cases: scale not given: direction of the effect not stated beside the values
In assay [1] the target is Protein translocase subunit SecA (Escherichia coli (strain K12)) (UniProt P10408). In words: Assay to Identify E. coli SecA ATPase Inhibitors. As to conditions: 30 µM. The format is functional.
Chain of Protein translocase subunit SecA (Escherichia coli (strain K12)) (P10408 whole entry): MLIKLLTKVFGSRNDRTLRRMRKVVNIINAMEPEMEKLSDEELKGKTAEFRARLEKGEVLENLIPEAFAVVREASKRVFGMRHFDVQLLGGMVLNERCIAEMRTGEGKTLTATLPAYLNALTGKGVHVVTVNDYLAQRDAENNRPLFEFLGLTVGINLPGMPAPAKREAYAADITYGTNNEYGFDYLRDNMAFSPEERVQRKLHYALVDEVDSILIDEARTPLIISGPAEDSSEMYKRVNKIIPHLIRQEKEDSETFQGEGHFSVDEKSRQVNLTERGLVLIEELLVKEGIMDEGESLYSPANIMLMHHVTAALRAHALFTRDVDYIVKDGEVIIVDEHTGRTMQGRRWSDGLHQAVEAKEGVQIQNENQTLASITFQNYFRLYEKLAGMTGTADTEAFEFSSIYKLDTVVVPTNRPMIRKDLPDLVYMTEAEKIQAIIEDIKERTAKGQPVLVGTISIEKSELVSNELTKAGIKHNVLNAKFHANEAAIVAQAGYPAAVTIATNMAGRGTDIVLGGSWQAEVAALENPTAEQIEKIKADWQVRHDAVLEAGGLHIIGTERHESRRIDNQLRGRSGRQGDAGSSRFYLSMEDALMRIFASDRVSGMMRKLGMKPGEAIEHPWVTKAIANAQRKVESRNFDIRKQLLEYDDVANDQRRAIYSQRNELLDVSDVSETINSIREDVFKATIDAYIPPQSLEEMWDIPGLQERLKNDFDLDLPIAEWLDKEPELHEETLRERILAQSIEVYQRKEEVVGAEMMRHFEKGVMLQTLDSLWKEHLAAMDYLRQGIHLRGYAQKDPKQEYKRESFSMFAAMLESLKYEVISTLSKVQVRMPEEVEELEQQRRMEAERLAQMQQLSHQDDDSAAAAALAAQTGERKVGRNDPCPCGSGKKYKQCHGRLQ
Assay [2] has as its target T1, Ubiquitin-activating enzyme e1, putative (Leishmania donovani (strain BPK282A1)) (UniProt E9BSI1).
T1 sequence (whole entry): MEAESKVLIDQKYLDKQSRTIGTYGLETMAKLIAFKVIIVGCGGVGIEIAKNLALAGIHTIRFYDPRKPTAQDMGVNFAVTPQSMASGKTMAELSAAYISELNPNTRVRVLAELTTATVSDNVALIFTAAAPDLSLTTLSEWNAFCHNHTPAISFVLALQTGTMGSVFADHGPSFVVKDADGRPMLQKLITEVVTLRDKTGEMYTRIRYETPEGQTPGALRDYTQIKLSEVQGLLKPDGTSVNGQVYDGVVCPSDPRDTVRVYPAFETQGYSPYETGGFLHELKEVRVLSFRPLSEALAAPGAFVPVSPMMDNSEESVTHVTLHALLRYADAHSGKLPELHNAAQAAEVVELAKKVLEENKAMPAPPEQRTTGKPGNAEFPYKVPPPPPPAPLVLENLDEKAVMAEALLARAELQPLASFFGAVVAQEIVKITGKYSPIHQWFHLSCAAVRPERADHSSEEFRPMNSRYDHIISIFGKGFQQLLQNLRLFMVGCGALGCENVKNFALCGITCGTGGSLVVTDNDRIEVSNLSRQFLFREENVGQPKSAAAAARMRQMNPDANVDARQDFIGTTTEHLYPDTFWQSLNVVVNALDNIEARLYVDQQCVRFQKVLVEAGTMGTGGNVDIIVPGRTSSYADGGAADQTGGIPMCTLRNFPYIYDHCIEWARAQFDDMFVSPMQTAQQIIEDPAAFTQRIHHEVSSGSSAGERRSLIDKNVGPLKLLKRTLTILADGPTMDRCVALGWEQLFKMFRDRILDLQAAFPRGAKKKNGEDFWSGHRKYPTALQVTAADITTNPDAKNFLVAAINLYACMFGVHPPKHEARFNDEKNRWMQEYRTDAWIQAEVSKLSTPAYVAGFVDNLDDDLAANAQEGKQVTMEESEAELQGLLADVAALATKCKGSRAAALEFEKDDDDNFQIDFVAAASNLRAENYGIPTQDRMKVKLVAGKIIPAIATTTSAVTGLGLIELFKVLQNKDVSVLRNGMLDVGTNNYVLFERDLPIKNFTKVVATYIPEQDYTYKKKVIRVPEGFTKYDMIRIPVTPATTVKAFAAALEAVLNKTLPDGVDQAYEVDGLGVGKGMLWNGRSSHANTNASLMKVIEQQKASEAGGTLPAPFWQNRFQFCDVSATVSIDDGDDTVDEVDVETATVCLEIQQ
The assay is described as follows: Leishmania donovani Ubiquitin Activating Enzyme (LdE1). It is filed as functional. As to conditions: 30 µM.

Assay [3] deals with AMP-activated protein kinase, AMPK (Homo sapiens) (UniProt P54646+O43741+P54619+Q9UGJ0+Q9Y478+Q13131+Q9UGI9). The assay is described as follows: AMP-dependent Kinase enzyme assay. An in vitro enzyme assay that detects ADP turnover that is directly proportional to AMPK activity. This uses naive AMPK that is activated during the assay with MK-8722. It is filed as functional. Particulars: 30 µM.

Assay [4] has as its target Sialic acid-binding Ig-like lectin 9 (Homo sapiens) (UniProt Q9Y336). The assay is described as follows: Hs-Siglec9 ALPHAscreen SOP 20170721. As to conditions: 10 µM. For orientation: Bead proximity is the source of the signal in Alpha formats.
In the next assay the test system is Trypanosoma cruzi. The assay is described as follows: Trypanosoma cruzi phosphomannomutase and mannose-1-phosphate guanylyltransferase assay. It is filed as functional. As to conditions: 10 µM.
In assay [5] the target is T2, Arginase-2, mitochondrial (Homo sapiens) (UniProt P78540).
T2 sequence (whole entry): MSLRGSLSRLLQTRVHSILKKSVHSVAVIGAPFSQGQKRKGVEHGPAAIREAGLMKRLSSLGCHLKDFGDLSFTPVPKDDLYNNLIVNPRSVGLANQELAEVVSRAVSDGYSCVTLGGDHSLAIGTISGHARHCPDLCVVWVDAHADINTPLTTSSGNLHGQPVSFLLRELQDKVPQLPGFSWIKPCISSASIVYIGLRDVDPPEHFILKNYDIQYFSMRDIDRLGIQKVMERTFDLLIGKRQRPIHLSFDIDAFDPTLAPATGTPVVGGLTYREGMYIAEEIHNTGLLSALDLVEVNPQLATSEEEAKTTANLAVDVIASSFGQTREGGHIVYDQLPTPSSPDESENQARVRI
In words: in vitro enzyme assay to detect the production of urea directly proportional to the activity of Arginase II. Also: in the data most compounds retested in dose-response had high values. It is filed as functional. As to conditions: 33.3 µM.

The target of assay [6] is T3, Proteasome subunit beta (Trypanosoma cruzi) (UniProt O96673).
T3 sequence (whole entry): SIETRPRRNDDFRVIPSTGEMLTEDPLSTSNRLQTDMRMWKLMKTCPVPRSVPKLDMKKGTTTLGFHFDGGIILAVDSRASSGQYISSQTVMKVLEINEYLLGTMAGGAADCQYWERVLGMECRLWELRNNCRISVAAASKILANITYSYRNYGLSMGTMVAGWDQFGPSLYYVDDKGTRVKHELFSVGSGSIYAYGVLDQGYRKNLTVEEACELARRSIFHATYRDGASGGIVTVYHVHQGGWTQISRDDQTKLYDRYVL
The assay is described as follows: Trypanosoma cruzi proteasome chymotrypsin-like activity (TcProtChymo) assay. Also: in the data most compounds retested in dose-response had high values. The format is functional. As to conditions: 9.37 µM.

Another assay is filed under the species Homo sapiens. In words: To identify inhibition of the IFN signalling (Jak-Stat) pathway via expression of an eGFP reporter gene under the control of an IFN-stimulated response element (ISRE) containing MxA promoter. As to conditions: 30 µM. It is filed as functional. In general terms: A reporter such as luciferase makes a cellular process visible.
The target of assay [7] is T4, Tyrosyl-tRNA synthetase, putative (Trypanosoma cruzi (strain CL Brener)) (UniProt Q4DSP6).
T4 sequence (whole entry): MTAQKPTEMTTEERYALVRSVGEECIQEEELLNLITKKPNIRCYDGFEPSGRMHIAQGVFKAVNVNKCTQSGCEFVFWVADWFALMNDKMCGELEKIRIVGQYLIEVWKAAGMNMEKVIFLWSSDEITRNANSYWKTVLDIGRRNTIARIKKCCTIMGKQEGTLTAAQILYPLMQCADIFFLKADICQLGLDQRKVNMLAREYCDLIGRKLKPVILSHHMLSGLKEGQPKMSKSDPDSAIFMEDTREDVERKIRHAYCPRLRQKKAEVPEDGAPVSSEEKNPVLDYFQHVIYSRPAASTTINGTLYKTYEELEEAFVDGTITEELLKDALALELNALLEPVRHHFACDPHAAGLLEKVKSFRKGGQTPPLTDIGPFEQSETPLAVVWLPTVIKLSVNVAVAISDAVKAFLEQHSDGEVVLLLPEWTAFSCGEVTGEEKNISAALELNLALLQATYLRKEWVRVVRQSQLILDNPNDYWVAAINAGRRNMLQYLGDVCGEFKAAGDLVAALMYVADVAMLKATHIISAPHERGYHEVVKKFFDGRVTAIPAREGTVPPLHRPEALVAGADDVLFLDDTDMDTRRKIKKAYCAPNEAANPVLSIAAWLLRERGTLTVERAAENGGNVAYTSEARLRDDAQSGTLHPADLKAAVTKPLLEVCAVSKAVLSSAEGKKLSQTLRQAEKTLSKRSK
The assay is described as follows: Trypanosoma cruzi tyrosyl tRNA synthetase (TcYRS) _High Tyrosine SOP. Also: in the data most compounds retested in dose-response had high values. The format is functional. As to conditions: 30 µM.

Assay [8] deals with T4, Tyrosyl-tRNA synthetase, putative (Trypanosoma cruzi (strain CL Brener)). The assay is described as follows: Trypanosoma cruzi tyrosyl tRNA synthetase (TcYRS) SOP. The format is functional. As to conditions: 30 µM.
In assay [9] the target is Chromo domain-containing protein 1 (Saccharomyces cerevisiae (strain ATCC 204508 / S288c) (Baker's yeast)) (UniProt P32657). In words: ScCHD-1 Enzyme Inhibition Assay. Also: in the data most compounds retested in dose-response had high values. The format is functional. Particulars: 30 µM.
Chain of Chromo domain-containing protein 1 (Saccharomyces cerevisiae (strain ATCC 204508 / S288c) (Baker's yeast)) (P32657 whole entry, the tested form may be a part): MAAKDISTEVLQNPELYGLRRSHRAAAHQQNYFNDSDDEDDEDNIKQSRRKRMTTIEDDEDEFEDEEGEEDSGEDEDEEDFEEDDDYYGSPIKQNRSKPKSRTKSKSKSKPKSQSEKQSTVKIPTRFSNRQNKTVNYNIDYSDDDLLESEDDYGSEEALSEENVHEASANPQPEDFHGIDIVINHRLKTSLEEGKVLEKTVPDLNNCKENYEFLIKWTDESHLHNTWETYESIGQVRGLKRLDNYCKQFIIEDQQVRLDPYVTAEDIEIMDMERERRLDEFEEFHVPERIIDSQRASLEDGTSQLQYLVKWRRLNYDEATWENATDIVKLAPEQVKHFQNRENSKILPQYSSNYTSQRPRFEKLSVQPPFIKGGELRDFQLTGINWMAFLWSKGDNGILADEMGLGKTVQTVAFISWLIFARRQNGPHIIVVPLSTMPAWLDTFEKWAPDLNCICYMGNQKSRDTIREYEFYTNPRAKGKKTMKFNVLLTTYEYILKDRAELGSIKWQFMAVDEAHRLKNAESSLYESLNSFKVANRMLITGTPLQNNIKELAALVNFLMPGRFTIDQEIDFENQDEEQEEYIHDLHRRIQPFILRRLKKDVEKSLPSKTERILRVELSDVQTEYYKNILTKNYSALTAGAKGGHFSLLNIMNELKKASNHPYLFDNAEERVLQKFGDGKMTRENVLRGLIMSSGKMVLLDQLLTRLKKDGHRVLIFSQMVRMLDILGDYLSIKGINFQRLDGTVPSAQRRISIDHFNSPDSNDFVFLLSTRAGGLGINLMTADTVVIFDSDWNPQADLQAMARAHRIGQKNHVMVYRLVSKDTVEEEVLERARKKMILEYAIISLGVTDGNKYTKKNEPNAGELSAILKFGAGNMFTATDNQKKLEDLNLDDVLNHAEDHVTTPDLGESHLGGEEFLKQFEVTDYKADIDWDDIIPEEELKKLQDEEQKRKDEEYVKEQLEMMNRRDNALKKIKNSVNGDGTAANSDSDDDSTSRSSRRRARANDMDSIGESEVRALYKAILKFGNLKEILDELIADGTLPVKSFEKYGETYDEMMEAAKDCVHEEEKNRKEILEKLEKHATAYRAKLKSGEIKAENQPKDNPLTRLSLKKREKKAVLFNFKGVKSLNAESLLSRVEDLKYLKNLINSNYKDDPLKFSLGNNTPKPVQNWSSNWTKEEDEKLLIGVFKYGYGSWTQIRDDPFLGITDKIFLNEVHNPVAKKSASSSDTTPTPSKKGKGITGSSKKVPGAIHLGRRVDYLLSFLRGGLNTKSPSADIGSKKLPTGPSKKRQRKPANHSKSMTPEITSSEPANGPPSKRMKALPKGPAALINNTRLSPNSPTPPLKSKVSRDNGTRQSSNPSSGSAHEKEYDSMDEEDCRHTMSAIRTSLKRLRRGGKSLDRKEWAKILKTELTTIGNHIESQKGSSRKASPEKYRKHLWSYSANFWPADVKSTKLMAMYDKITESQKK

Chain of Sialic acid-binding Ig-like lectin 9 (Homo sapiens) (Q9Y336 whole entry): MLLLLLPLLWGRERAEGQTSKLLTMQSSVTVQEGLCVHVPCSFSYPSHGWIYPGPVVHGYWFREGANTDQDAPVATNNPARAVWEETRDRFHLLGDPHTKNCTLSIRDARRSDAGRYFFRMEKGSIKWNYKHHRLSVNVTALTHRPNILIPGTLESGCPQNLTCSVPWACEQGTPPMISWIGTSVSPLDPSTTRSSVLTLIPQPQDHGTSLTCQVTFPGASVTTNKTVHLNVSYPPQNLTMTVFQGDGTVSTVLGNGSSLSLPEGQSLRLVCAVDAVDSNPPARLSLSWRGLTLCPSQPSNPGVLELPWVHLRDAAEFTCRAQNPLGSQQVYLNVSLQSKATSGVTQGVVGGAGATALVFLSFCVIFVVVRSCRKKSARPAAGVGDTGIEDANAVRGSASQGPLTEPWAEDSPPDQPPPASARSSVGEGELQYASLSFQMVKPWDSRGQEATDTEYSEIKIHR

As to `CCN(CC)C1CCN(C(=O)NCc2c(C)noc2C)CC1`, the Percent Effect in assay [1] was -3.56%; in assay [2], 5.48%; in assay [3] it was -3.43%; in [4], 2.27%; in the assay with Trypanosoma cruzi it was 0.198%; in assay [5], -3.59%. In addition, the Percent Effect in assay [6] is 10.9%; in the assay listed under Homo sapiens it was -3.14%; in [7], 7.29%; in [8] it was 13.6%; in assay [9] it was -1.04%.

As for `Cn1cc(C(=O)CC2CCCN2C(=O)c2cncc3ccccc23)cn1` (stereo unspecified), the Percent Effect in assay [1] was -2.2%; in [2], 6.33%; in assay [3] it was -4.89%; in [4], 2.04%; in the assay with Trypanosoma cruzi it was 0.718%; in [5], 4.95%. Moreover, the Percent Effect is 5.66% in [6]; 14.6% in the assay filed under Homo sapiens; 5.21% in [7]; 12.7% in assay [8]; -15% in assay [9].

In the case of `c1ccc(Cn2ccnc2CN2CCOC(Cn3cccn3)C2)cc1` (stereo unspecified), the Percent Effect was -9.1% in assay [1]; 3.8% in assay [2]; 9.54% in assay [3]; 2.25% in assay [4]; -7.69% in the assay on Trypanosoma cruzi; -5.81% in assay [5]. The Percent Effect was 4.12% in assay [6]; 2.94% in the assay listed under Homo sapiens; 8.33% in assay [7]; 17.7% in [8]; -16.1% in assay [9].

Regarding `COCCN1CCC(CN(CC2CCCO2)C(=O)COC)CC1` (stereo unspecified), the Percent Effect in assay [1] is -4.47%; in [2] it was 15.3%; in assay [3] it was -11%; in assay [4], 28.6%; in the assay with Trypanosoma cruzi, 7.09%; in assay [5] it was 4.86%. Moreover, the Percent Effect in assay [6] is 5.79%; in the assay filed under Homo sapiens, -0.94%; in [7], 3.16%; in [8] it was 15.4%; in assay [9], -9.34%.

`Cc1ccc(N2CCCc3sc(C(=O)NCc4cccnc4)nc32)nn1`: the Percent Effect in assay [1] is -3.86%; in assay [2], -8.22%; in assay [3], -0.787%; in assay [4], 3.77%; with Trypanosoma cruzi it was 7.54%; in [5], -7.19%. Also, the Percent Effect in assay [6] is 5.39%; in the assay filed under Homo sapiens, -8.08%; in assay [7], 1.04%; in [8], 6.17%; in [9] it was -2.84%.

As for `COCC(=O)N1CC[C@H]2C[C@@H](c3nnc(C4CC4)o3)O[C@@H]2C1`, the Percent Effect in assay [1] is -5.18%; in assay [2], 18.7%; in assay [3], -7.93%; in [4] it was 0.755%; in the assay on Trypanosoma cruzi it was 1.74%; in assay [5], -57.2%. The Percent Effect was 19.5% in assay [6]; -2.44% in the assay filed under Homo sapiens; 4.17% in [7]; 17.5% in assay [8]; -6.39% in assay [9].

For `COc1ccccc1CN1C(=O)O[C@@H]2CN(c3nccs3)C[C@@H]21`, the Percent Effect is -8.53% in assay [1]; 0% in assay [2]; 2% in [3]; 2.51% in assay [4]; -5.75% in the assay with Trypanosoma cruzi; -3.12% in assay [5]. Also, the Percent Effect is 11.2% in assay [6]; 15.3% in the assay listed under Homo sapiens; 2.73% in assay [7]; 3.7% in [8]; -3.84% in assay [9].

Turning to `COc1ccc(F)c(CN2CCC3(CCC(=O)N(CC(N)=O)C3)CC2)c1`, the Percent Effect in assay [1] was -4.11%; in assay [2], 5.33%; in assay [3], -12.6%; in assay [4], -1.01%; with Trypanosoma cruzi, -3.02%; in assay [5], -3.12%. Also, the Percent Effect in [6] was 12.4%; in the assay filed under Homo sapiens, 36.4%; in assay [7], 6.01%; in [8], 8.64%; in [9] it was -5.79%.

As for `O=C(Cc1ccc(F)cc1)N1CCCCC1c1ccn2ccnc2n1` (stereo unspecified), the Percent Effect in assay [1] was -2.25%; in assay [2], -1.35%; in assay [3], 14.8%; in assay [4] it was 2.79%; in the assay with Trypanosoma cruzi, -2.96%; in assay [5] it was -1.16%. In addition, the Percent Effect is 9.83% in assay [6]; 10.1% in the assay filed under Homo sapiens; 0% in [7]; -1.3% in assay [8]; -17.6% in [9].

As to `COc1ccc(OCc2cc(C(=O)N3CCN[C@H](C)C3)n[nH]2)c(Cl)c1`, the Percent Effect in assay [1] was -0.706%; in assay [2] it was 5.41%; in assay [3], 0.0243%; in assay [4], -0.0327%; in the assay with Trypanosoma cruzi, -4.63%; in [5], 2.86%. Moreover, the Percent Effect is 14.5% in assay [6]; 5.15% in the assay listed under Homo sapiens; 2.65% in assay [7]; 9.76% in assay [8]; -3.55% in [9].

Turning to `COCCn1cc2c(n1)C(CNCc1ccco1)OCC2` (stereo unspecified), the Percent Effect in assay [1] was -7.4%; in assay [2], -2.7%; in [3], 0.854%; in assay [4] it was 9.04%; in the assay on Trypanosoma cruzi it was -0.781%; in assay [5], 0.833%. The Percent Effect in assay [6] is 18%; in the assay listed under Homo sapiens it was 13.2%; in assay [7], 3.96%; in assay [8], -3.66%; in assay [9] it was -1.08%.
